Measurements as given in PubChem BioAssay AID1159580 (chemical genetic matrix, 2015).
“And” between values parts separate entries of the source, which are not always exact repeats. Equal values may be shown once. In all, about 5,500 compounds went through this assay and about 2,000 (36%) were called active. Not shown: some 18% with an inconclusive outcome. No stated cut-off is given here; in the data, active means normalized growth mostly below about 0.91 (no sharp cut-off); inconclusive means no clear call, values can overlap the other calls; inactive means mostly above about 0.92. This is one part of the list.

Test: chemical genetic growth profiling, strain panel (AID 1159580);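 further: tested at 20 µM; growth read once vehicle control cultures reached saturation at 30 °C; 1 = growth at the plate median or of vehicle wells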
Conditions: S. cerevisiae deletion strains, growth OD

Measured: normalized growth

COc1cc([C@@H]2c3cc4c(cc3C(O[C@@H]3O[C@@H]5CO[C@@H](c6cccs6)OC5[C@H](O)[C@H]3O)C3COC(=O)[C@@H]32)OCO4)cc(OC)c1O (stereo not given in full)
inactive: locus YAL013W, strain DEP1, stronger effect = lower value 1.01 | locus YAL021C, strain ccr4, stronger effect = lower value 0.986 | locus YAL026C, strain drs2, stronger effect = lower value 0.957 | locus YAL030W, strain snc1, stronger effect = lower value 0.995 | locus YBL061C, strain skt5, stronger effect = lower value 0.981 | locus YBR009C, strain hhf1, stronger effect = lower value 0.955 | locus YBR021W, strain FUR4, stronger effect = lower value 1 | locus YBR023C, strain chs3, stronger effect = lower value 1.01 | locus YBR171W, strain sec66, stronger effect = lower value 0.981 | locus YBR229C, strain ROT2, stronger effect = lower value 1 | locus YBR231C, strain swc5, stronger effect = lower value 0.997 | locus YBR279W, strain paf1, stronger effect = lower value 0.967 | locus YCL011C, strain gbp2, stronger effect = lower value 0.987 | locus YCL016C, strain dcc1, stronger effect = lower value 1.02 | locus YCL029C, strain bik1, stronger effect = lower value 1.03 | locus YCL061C, strain MRC1, stronger effect = lower value 0.969 | locus YCL069W, strain vba3, stronger effect = lower value 0.971 | locus YCR088W, strain abp1, stronger effect = lower value 0.984 | locus YDL005C, strain med2, stronger effect = lower value 0.971 | locus YDL035C, strain GPR1, stronger effect = lower value 1.02 | locus YDL040C, strain nat1, stronger effect = lower value 0.982 | locus YDL074C, strain BRE1, stronger effect = lower value 0.996 | locus YDL101C, strain DUN1, stronger effect = lower value 1.01 | locus YDL134C, strain PPH21, stronger effect = lower value 1.01 | locus YDL185W, strain tfp1, stronger effect = lower value 1.03 | locus YDL192W, strain arf1, stronger effect = lower value 1.02 | locus YDR001C, strain nth1, stronger effect = lower value 0.985 | locus YDR069C, strain doa4, stronger effect = lower value 0.983 | locus YDR101C, strain arx1, stronger effect = lower value 1 | locus YDR137W, strain rgp1, stronger effect = lower value 0.972 | locus YDR150W, strain NUM1, stronger effect = lower value 0.998 | locus YDR159W, strain sac3, stronger effect = lower value 0.932 | locus YDR162C, strain NBP2, stronger effect = lower value 1.01 | locus YDR195W, strain ref2 0.961 | locus YDR297W, strain sur2, stronger effect = lower value 0.992 | locus YDR318W, strain mcm21, stronger effect = lower value 1.02 | locus YDR334W, strain swr1, stronger effect = lower value 0.972 | locus YDR335W, strain msn5, stronger effect = lower value 0.99 | locus YDR388W, stronger effect = lower value 1.01 | locus YDR392W, strain spt3, stronger effect = lower value 0.97 | locus YDR502C, strain sam2, stronger effect = lower value 1.02 | locus YEL003W, strain gim4, stronger effect = lower value 0.969 | locus YEL037C, strain rad23, stronger effect = lower value 0.964 | locus YEL061C, strain CIN8 (second series), stronger effect = lower value 0.967 | locus YEL061C, strain CIN8, stronger effect = lower value 1 | locus YER015W, strain faa2, stronger effect = lower value 0.989 | locus YER016W, strain bim1, stronger effect = lower value 0.999 | locus YER110C, stronger effect = lower value 1.02 | locus YER111C, strain swi4, stronger effect = lower value 0.98 | locus YER155C, strain BEM2 (second series), stronger effect = lower value 1.01 | locus YER155C, strain BEM2, stronger effect = lower value 1 | locus YER167W, strain BCK2, stronger effect = lower value 1.01 | locus YFR010W, strain ubp6, stronger effect = lower value 0.956 | locus YGL078C, strain dbp3, stronger effect = lower value 1.02 | locus YGL086W, strain mad1, stronger effect = lower value 1.01 | locus YGL167C, strain pmr1, stronger effect = lower value 0.981 | locus YGL173C, strain kem1, stronger effect = lower value 0.983 | locus YGL227W, strain vid30, stronger effect = lower value 0.994 | locus YGL240W, strain doc1, stronger effect = lower value 1.01 | locus YGL248W, strain PDE1, stronger effect = lower value 1 | locus YGL253W, strain hxk2, stronger effect = lower value 0.964 | locus YGR135W, strain pre9, stronger effect = lower value 1.01 | locus YGR229C, strain SMI1, stronger effect = lower value 1 | locus YGR252W, strain gcn5, stronger effect = lower value 1.03 | locus YHR013C, strain ard1, stronger effect = lower value 0.997 | locus YHR027C, strain rpn1, stronger effect = lower value 0.975 | locus YHR030C, strain SLT2, stronger effect = lower value 1 and 1.02 | locus YHR079C, strain IRE1 (second series), stronger effect = lower value 1.02 | locus YHR079C, strain IRE1, stronger effect = lower value 1.01 | locus YHR094C, strain hxt1, stronger effect = lower value 1.01 | locus YHR129C, strain ARP1, stronger effect = lower value 1 | locus YHR142W, strain chs7, stronger effect = lower value 0.981 | locus YHR200W, strain rpn10, stronger effect = lower value 1.01 | locus YIL066C, strain RNR3, stronger effect = lower value 1.01 | locus YIL073C, strain SPO22, stronger effect = lower value 1.04 | locus YIL125W, strain kgd1, stronger effect = lower value 1.01 | locus YIR030C, strain dcg1, stronger effect = lower value 1.02 | locus YJL092W, strain hpr5, stronger effect = lower value 0.977 | locus YJL095W, strain BCK1 (second series), stronger effect = lower value 0.992 | locus YJL095W, strain BCK1, stronger effect = lower value 0.991 and 1 | locus YJL115W, strain asf1, stronger effect = lower value 0.96 | locus YJL129C, strain trk1, stronger effect = lower value 0.993 | locus YJL134W, strain LCB3, stronger effect = lower value 1 | locus YJL154C, strain vps35, stronger effect = lower value 0.979 | locus YJL164C, strain tpk1, stronger effect = lower value 0.962 | locus YJL166W, strain qcr8, stronger effect = lower value 1.01 | locus YJL168C, strain set2, stronger effect = lower value 1.01 | locus YJL187C, strain SWE1 (second series), stronger effect = lower value 1 | locus YJL187C, strain SWE1, stronger effect = lower value 0.984 | locus YJR043C, strain POL32, stronger effect = lower value 0.982
